# Test results as given in PubChem BioAssay.
# Measured potencies and affinities stand elsewhere. Activity calls are given as the source filed them. How the calls were made is not given here.
# Experiment: A549 cell cytotoxicity, dose response, cytotoxicity control, plate reader, cherry-pick, antagonist series (AID 743412)
# Settings: series mostly up to 26 µM
row,Compound,outcome
1,Cc1ccc(S(=O)(=O)N2CCCc3nc(-c4ccc(F)cc4)ccc32)cc1,inactive
2,O=S(=O)(Nc1ccc(O)c2ccccc12)c1ccc(OC(F)(F)F)cc1,inactive
3,COc1ccc(NC(=O)Nc2ccc3c(c2)CC(=O)N([C@@H](C)CO)C[C@@H](C)[C@H](CN(C)Cc2ccncc2)O3)cc1,inactive

# Experiment: toxicity toward HepG2 liver cells – cell-based, plate reader, cherry-pick, antagonist series, cytotoxicity control, dose response (AID 743416)
# Settings: series mostly up to 26 µM
row,Compound,outcome
1,CN(C(=O)COC(=O)c1nc(Cl)c(Cl)c(Cl)c1Cl)C1CCS(=O)(=O)C1 (stereo not given),inactive
2,C[C@H](CO)N1C[C@H](C)[C@H](CN(C)C(=O)Nc2cccc3ccccc23)OCCCC[C@H](C)Oc2ccc(NC(=O)CCC(F)(F)F)cc2C1=O,inactive
3,Nc1nccc(-c2cc(-c3ccc(Cl)cc3Cl)no2)n1,inactive
4,Cc1ccc(S(=O)(=O)N2CCCCC2)cc1NC(=O)c1ccc2c(=O)n3c(nc2c1)CCCCC3,inactive
5,CC1CCCN(c2ncnc3c2cnn3-c2ccc(Cl)cc2)C1 (stereo not given),inactive
6,Cc1ccc(C(=O)Nc2ccc3c(c2)OCCO3)cc1,inactive
7,COc1ccccc1N(Cc1ccccc1)S(=O)(=O)c1cccc(C(=O)Nc2cc(C)ccn2)c1,inactive
8,C[C@H](CO)N1C[C@H](C)[C@H](CN(C)S(=O)(=O)c2ccc(C(F)(F)F)cc2)OCc2ccccc2-c2c(n(C)c3ccccc23)C1=O,inactive
9,O=C(Nc1ccc(-c2nc3cccnc3s2)cc1)C1CCCO1 (stereo not given),inactive
10,Cc1ccccc1C(=O)Nc1ccc2c(c1)OCCO2,inactive
11,COc1ccc(S(=O)(=O)N(C)C[C@@H]2OCCCC[C@H](C)Oc3ccc(NS(=O)(=O)c4ccc(Cl)cc4)cc3C(=O)N([C@@H](C)CO)C[C@@H]2C)cc1,inactive
12,CC(C)CCNC(=O)C(c1ccc(O)cc1)N(Cc1cccs1)C(=O)C1COc2ccccc2O1 (stereo not given),inactive
13,O=C(Nc1ccc(Cl)cc1)Nc1cccc(C(=O)O)c1,inactive
14,O=C(Nc1ccc(Cl)cc1)Nc1ccccc1C(=O)O,inactive
15,CC(C)CCn1cnc2c(oc3nc4c(cc32)CCCC4)c1=O,inactive
16,c1ccc(-c2cn3c4c(sc3n2)CCCC4)cc1,inactive
17,COc1ccc(-c2cn3cc(C)ccc3n2)cc1F,inactive
18,Cc1ccc(Nc2nc3ccccc3s2)c(C)c1,inactive
19,O=C(Nc1ccc(N2CCOCC2)cc1)c1cnccn1,inactive

row,Compound,outcome
1,O=C(COc1ccc2c(c1)CCC2)Nc1ccccn1,inactive
2,CCOc1ccc(C(=O)NCCc2ccccc2)cc1,inactive
3,CCCNC(=O)N1[C@H](C#N)[C@H](c2ccc(C#Cc3ccc(F)cc3)cc2)[C@H]1CO,inactive
4,C[C@H](CO)N1C[C@H](C)[C@H](CN(C)C(=O)Nc2cccc3ccccc23)OCCCC[C@H](C)Oc2ccc(NC(=O)c3ccccc3)cc2C1=O,inactive
5,COc1ccc(-n2cc(C(=O)c3ccccc3O)cn2)cc1,inactive
6,Cc1cccc(-c2ccc([C@H]3[C@@H](CO)N4CCCCN(C(=O)c5cccnc5)C[C@@H]34)cc2)c1,inactive
7,CCOc1ccc(-c2ccc(SCC)nn2)cc1,inactive
8,CC1CCN(c2ccc(-c3cccs3)nn2)CC1,inactive
9,COC(=O)c1ccc2nc(-c3ccc4c(c3)OCO4)cn2c1,inactive
10,O=C(NCCc1ccc(Cl)cc1)c1ccc2c(c1)OCCO2,inactive
11,COc1ccc(S(=O)(=O)Nc2ccc3c(c2)C(=O)N([C@@H](C)CO)C[C@@H](C)[C@H](CN(C)C(=O)Nc2cccc4ccccc24)OCCCC[C@H](C)O3)cc1,inactive
12,COCC(=O)N1CCCCN2[C@H](CO)[C@H](c3ccc(-c4cccc(C)c4)cc3)[C@@H]2C1,inactive
13,CN(C)c1cccc(C(=O)Nc2nc3ccccc3[nH]2)c1,inactive
14,O=C(COC(=O)c1ccccc1C(=O)c1ccc(Cl)c([N+](=O)[O-])c1)NC1CC1,inactive
15,C[C@@H]1CN([C@@H](C)CO)C(=O)c2cccc(NC(=O)Nc3ccc(C(F)(F)F)cc3)c2O[C@@H]1CN(C)C(=O)Nc1cccc2ccccc12,inactive
16,CSc1nnc(NC(=O)c2ccc3c(c2)OCO3)s1,inactive
17,Cc1cc(C(=O)CSc2nnc3ccccn23)c(C)n1-c1ccccc1,inactive
18,COc1ccc(Nc2ncc(F)c(N3CCOCC3)n2)cc1,inactive
